# Bioassay records from PubChem.
# tim10-1 inh: growth inhibitors of tim10-1 mutant yeast, primary screen, luminescence, uHTS; S. cerevisiae tim10-1 ts strain growth, BacTiter-Glo, 24 h; inhibition, % at 20 µM; 330,000 compounds, 2.2% hits; AID 463190, 2010;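 active = inhibition of at least 40%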;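 also: mutant grown at 25 °C; 0% = DMSO wells with yeast and 100% = wells holding no yeast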
# TIM10 inh: growth inhibitors of isogenic TIM10 control yeast, primary screen, counter-screen for tim10-1 yeast inhibitor project, luminescence, uHTS; inhibition, % at 10 µM; 330,000 compounds, 1.4% hits; AID 463195, 2010; S. cerevisiae TIM10 strain growth, BacTiter-Glo luminescence, 24 h;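 active = inhibition of 40% or more at the single tested concentration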;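 also: wild-type TIM10 isogenic control strain grown at permissive 25 °C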
# SKKanGAS inh: S. pyogenes SKKanGAS growth inhibitors in kanamycin, primary screen, streptokinase expression inhibitor project, SKKanGAS strain, BacTiter-Glo luminescence; 6 h; inhibition, % at 7.5 µM; 300,000 compounds, 1.3% hits;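 active = mean replicate score, as percent of positive control median, at least 50; inconclusive = mean below 50 but one replicate at or above 50; inactive = mean and every replicate below 50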;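 also: strain carries kanamycin resistance gene driven by streptokinase promoter and grows in 40 µg/ml kanamycin; loss of luminescence reflects streptokinase promoter inhibition or plain growth inhibition; 0% = median of DMSO wells and 100% = positive control at its reference dose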
# NALP1 yeast inh: NALP1 inflammasome inhibitors in reconstituted yeast, colorimetric, S. cerevisiae, triplicate retest. S. cerevisiae NALP1/ASC/caspase-1 growth, X-gal OD620, 72 h. inhibition, % at 10 µM. 280,000 compounds, 0.61% hits; in the data active = inhibition mostly above about 24%, no sharp cut-off; inactive = mostly below about 32%
# NALP3 yeast inh: NALP3 inflammasome inhibitors in reconstituted yeast, primary screen, luminescence, uHTS; 330,000 compounds, 0.39% hits; inhibition, % at 10 µM; Yeast reconstituted NLRP3/ASC/caspase-1, beta-gal luminescence, 24 h;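 active = inhibition of 50% or more; inactive = inhibition below 50%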;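 also: plate controls were induced DMSO wells for no effect and uninduced yeast grown without galactose for full effect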
# tim23-1 inh: growth inhibitors of tim23-1 mutant yeast, primary screen, luminescence, uHTS; S. cerevisiae tim23-1 growth, BacTiter-Glo luminescence, 24 h; inhibition, % at 20 µM; 330,000 compounds, 1.3% hits; AID 463212, 2010;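 active = growth inhibition of the mutant yeast at or above 50%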;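 also: temperature-sensitive mutant grown at 25 °C; plate controls were DMSO-treated mutant yeast for no effect and medium wells lacking yeast for full effect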
# tim10-1 conf: growth inhibitors of tim10-1 mutant yeast, confirmation, single concentration, luminescence, S. cerevisiae; shares compounds with tim10-1 inh; S. cerevisiae tim10-1 ts strain growth, BacTiter-Glo, 24 h; inhibition, % at 20 µM; 7,400 compounds, 56% hits;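 active = inhibition of yeast growth at or above a set limit in either of two repeat tests at 20 µM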;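 also: tim10-1 mutant grown at permissive 25 °C to find synthetic lethal compounds; 0% = DMSO yeast wells and 100% = medium wells without yeast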
# TIM10 conf: growth inhibitors of wild-type TIM10 yeast, confirmation, counter-screen for tim10-1 synthetic lethality project, single concentration, luminescence, S. cerevisiae; shares compounds with TIM10 inh; S. cerevisiae tim10 strain growth, BacTiter-Glo luminescence, 24 h; inhibition, % at 10 µM; 4,600 compounds, 63% hits;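 active = inhibition of yeast growth at or above a set limit in either of two replicates at 10 µM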;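 also: this counterscreen used the strain with wild-type TIM10; 0% = yeast with DMSO and 100% = medium wells lacking yeast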
# tim23-1 confirm: tim23-1 mutant yeast growth inhibitors, confirmation, luminescence, single concentration; shares compounds with tim23-1 inh; S. cerevisiae tim23-1 growth, BacTiter-Glo luminescence, 24 h; inhibition, % at 20 µM; 4,400 compounds, 83% hits; AID 463218, 2010;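 active = inhibition above about 39% in either of two replicate wells at 20 µM, limit read from the data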;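 also: temperature-sensitive tim23-1 mutant grown at 25 °C; 0% = DMSO wells with yeast and 100% = medium wells without yeast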
# Active calls of the source: *; ? = inconclusive; . = no result given. Rows were chosen to be rich in hits. Some 4.9% of all compounds tested hit in one or more screens of this group.
SMILES,tim10-1 inh,TIM10 inh,SKKanGAS inh,NALP1 yeast inh,NALP3 yeast inh,tim23-1 inh,tim10-1 conf,tim23-1 confirm,others
O=C(Nc1ccccc1N1CCN(C(=O)c2ccc(Cl)cc2)CC1)c1cc2ccccc2o1,27,19,19,-7,0,4,.,.,
CC(C)(C)OC(=O)N1CCC[C@H]1c1nnc(SCc2ccccc2Cl)o1,29,14,1,14,12,27,.,.,
O=C1Nc2ccccc2/C1=C/c1ccc([N+](=O)[O-])cc1,56*,81*,-7,5,45,74*,62*,59*,TIM10 conf=81*
CC(OC(=O)c1n[nH]c2ccccc12)C(=O)NC1CCCCC1C (configuration not stated),6,1,.,.,4,20,.,.,
O=C(CNC1CCCCC1)Nc1ccc(Cl)cc1,-13,-4,-3,5,21,-8,.,.,
O=C1NN=C(c2ccc(Cl)cc2)CC1c1cccc(Cl)c1 (configuration not stated),41*,7,16,-4,10,56*,27,54*,
Cc1ccc(C(=O)/C=C/c2cn(CN3CCN(C)CC3)c3ccccc23)cc1,52*,60*,-7,-9,33,56*,38*,-93,TIM10 conf=55*
NC(=O)c1nc[nH]c1C(=O)Nc1cccc(NC(=O)c2cccc(C(F)(F)F)c2)c1,1,-3,.,.,16,7,.,.,
Brc1ccc2c(c1)OCCOCCOc1cc(Br)ccc1OCCOCCOCCO2,57*,35,1,50,36,62*,62*,72*,
COc1cccc(C(=O)N2C(C(=O)O)CSC2c2ccccc2Cl)c1 (configuration not stated),13,7,?,15,2,6,.,.,
O=S(=O)(c1ccc2c(c1)OCCO2)N1C[C@@H]2C[C@H]1CN2S(=O)(=O)c1c(F)cccc1F,14,-2,.,.,2,21,.,.,
CCOC(=O)C1(C)NC(c2cccs2)C2C(=O)N(c3ccc(OC)cc3)C(=O)C21 (configuration not stated),5,4,3,-2,6,7,.,.,
CCc1ccc(-c2cn(C3CCCCC3)c(=S)[nH]2)cc1,45*,53*,18,0,21,46,46*,.,TIM10 conf=56*
Cc1c(C=NNC(=O)c2ccc(Br)cc2)c2ccccn2c1C(=O)c1ccncc1,-5,-3,.,.,6,-10,.,.,
CC(C)Sc1nc2c(c(=O)n(C)c(=O)n2C)n1Cc1ccc(Cl)cc1,1,-18,14,26,12,23,.,.,
Cc1cccc2c1NC(=O)/C2=C\C(=O)c1cccs1,83*,82*,-3,3,43,81*,87*,77*,TIM10 conf=88*
C/C(=N\Nc1nc2c(s1)CCCC2)c1ccc(Cl)cc1,61*,50*,12,5,14,58*,47*,63*,TIM10 conf=24
COc1ccc(CNC(=O)CN(c2ccc(C)cc2)S(=O)(=O)c2c(C)nn(C)c2C)cc1,14,5,1,13,16,15,.,.,
Cc1ccccc1/C(N)=N/OC(=O)c1ccc(F)cc1,44*,73*,10,-18,-14,74*,43*,67*,TIM10 conf=56*
CC(C)(C)c1cc(-c2csc(Nc3ccccc3)[n+]2Cc2ccc(C(=O)O)cc2)cc(C(C)(C)C)c1O,46*,38,115*,-19,-20,54*,57*,53*,
Cc1ccc(/C(N)=N/OC(=O)Cc2cccs2)cc1,16,23,8,8,12,19,.,.,
O=C(ONC1=NCCCCC1)c1ccc([N+](=O)[O-])cc1,52*,83*,-7,-23,-2,86*,34*,66*,TIM10 conf=84*
